These results are taken from PubChem BioAssay (NCI).

Holding throughout (test): NCI-60 one-dose screen, 48 h (100 = growth as untreated, 0 = no growth, -100 = all killed)
Common to all, as to conditions: 10 µM unless noted

For test [1], the system named is NCI-H23 lung.
Test [2] has as its system NCI-H226 lung.
Test [3] concerns NCI-H322M lung.
Test [4] has as its system HOP-62 NSCLC.
Test [5] concerns NCI-H460 lung.
The test system of test [6] is HOP-92 NSCLC.
Test [7] has as its system NCI-H522 lung.
Test [8] relates to A549/ATCC NSCLC.
Test [9] concerns 786-0 renal.
Test [10] has as its system COLO 205 colon.
Test [11] has as its system DU-145 prostate.
Test [12] has as its system K-562 leukemia.
Test [13] has as its system MALME-3M melanoma.
The test system of test [14] is MDA-MB-231 breast.
For test [15], the system named is RXF 393 renal.
Test [16] relates to SF-268 CNS.
The test system of test [17] is SF-295 CNS.
Test [18] relates to SF-539 CNS.
Test [19] has as its system UACC-257 melanoma.
Test [20] has as its system M14 melanoma.

Compounds without any hit were thinned out: in the full panel of roughly 83,000, 20% have a hit.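 Each cell line was grown in a 96-well plate and treated with one concentration of compound for 48 hours. Values below 10 were considered active.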 Unmarked numbers belong to inactive results. The source made the active and inactive calls.

For the compound `COc1c(F)cc(-n2c(C(=O)N3CC(F)C3)cc3cccnc32)cc1F`, the growth in test [1] was 94.1%; in test [2] it was 96.2%; in test [3] it was 95.1%; in test [4] it was 97.8%; in test [5] it was 106%; in test [6] it was 82.7%. Also, the growth in test [7] was 91.2%; in test [8], 113%; in test [9], 103%; in test [10], 118%; in test [11], 106%; in test [12] it was 95.5%. In addition, the growth in test [13] is 121%; in test [14] it was 96.5%; in test [15] it was 107%; in test [16], 94.9%; in test [17], 102%; in test [18], 98%. Besides, the growth in test [19] is 102%; in [20] it was 119%.

In the case of `Nc1n[nH]c2cccc(C#Cc3cccc(C(=O)Nc4ccc(CN5CCOCC5)c(C(F)(F)F)c4)c3)c12`, the growth in [1] is 33.6%; in [2], 36.5%; in test [3], 72.2%; in test [4], 52.1%; in test [5] it was 44.5%; in test [6] it was 35.5%. The growth was 41.9% in test [7]; 43.4% in test [8]; 8.57% (active) in test [9]; 13.1% in test [10]; 69.5% in test [11]; 4.19% (active) in test [12]. Also, the growth is -3.92% (active) in test [13]; 28.8% in test [14]; -4.45% (active) in test [15]; 55% in [16]; 2.26% (active) in [17]; -54.5% (active) in test [18]. In addition, the growth is 40.1% in test [19] and 5.11% (active) in test [20].

For `CN(C)CCCn1c2nc(=O)[nH]c(=O)c-2nc2cc(Cl)c(Cl)cc21`, the growth in test [1] is 109%; in test [2] it was 105%; in test [3], 69.1%; in [4] it was 117%; in test [5], 107%; in test [6], 88.3%. Besides, the growth in test [7] was -23.7% (active); in test [8] it was 99%; in test [9], 103%; in [10], 4.28% (active); in test [11], 115%; in test [12], 47.9%. Moreover, the growth in test [13] was 106%; in [14], 98.6%; in [15], 111%; in test [16], 108%; in test [17], 99.3%; in test [18], 105%. Further, the values for the growth in test [19] and in test [20] were 41.7% and 51.1%, respectively.

Take `CC(=O)N1N=C(c2ccc(F)cc2)CC1c1sc(N(C)Cc2ccccc2)nc1Cl` (stereo not given): the growth in [1] is 85.1%; in test [2] it was 102%; in test [3] it was 99.6%; in test [4], 91.7%; in test [5] it was 106%; in [6] it was 85.9%. Moreover, the growth was 81.6% in test [7]; 88.6% in [8]; 84.9% in test [9]; 98.7% in test [10]; 103% in test [11]; 75.1% in [12]. For the same compound, the growth in [13] was 102%; in test [14], 101%; in test [15], 101%; in [16] it was 87.1%; in test [17] it was 97.6%; in test [18], 104%. In addition, the growth in test [19] was 118%; in [20], 95.2%.

With `CN1C(=O)N(C)C2(c3ccccc3)N(CC(=O)Nc3ccccc3O)C(=O)NC12c1ccccc1` (stereo not given), the growth was 101% in [1]; 90.7% in [2]; 100% in test [3]; 102% in [4]; 106% in test [5]; 107% in [6]. For the same compound, the growth in [7] is 86.2%; in [8], 109%; in [9] it was 103%; in [10], 110%; in test [11] it was 110%; in test [12], 101%. Further, the growth was 107% in test [13]; 101% in test [14]; 113% in [15]; 96.5% in [16]; 101% in test [17]; 96.4% in test [18]. Also, the growth in [19] was 125%; in test [20], 105%.

For the compound `COC1=CC(c2ccc[nH]2)=N/C1=C\c1[nH]c(C)c(C(=O)Oc2ccccc2)c1C`, the growth was -32.9% (active) in [1]; -39.8% (active) in [2]; -13.1% (active) in test [3]; -22.2% (active) in test [4]; -31.2% (active) in test [5]; -35.4% (active) in test [6]. Moreover, the growth in [7] was -64% (active); in [8], -44.1% (active); in test [9], -44.1% (active); in [10], -81.4% (active); in test [11] it was 9.64% (active); in test [12] it was 8.48% (active). Moreover, the growth in test [13] is -79.6% (active); in test [14], -69.2% (active); in test [15], -9.71% (active); in test [16] it was 14.9%; in [17], -74.9% (active); in [18] it was -74.6% (active). Further, the growth in test [19] was -54.9% (active); in test [20], -59.2% (active).

As for `O=C1OCC2=C1C(c1cccc(C(F)(F)F)c1)c1cc3c(cc1N2CCO)CCC3` (stereo not given), the growth was 25.7% in [1]; 40.2% in test [2]; 45% in test [3]; 15.9% in test [4]; 3.4% (active) in test [5]; 64.2% in test [6]. Besides, the growth in test [7] was -18.4% (active); in test [8], 12.4%; in test [9], 17%; in test [10] it was -55.2% (active); in test [11], -6.77% (active); in test [12] it was 7.05% (active). In addition, the growth was 43.9% in test [13]; 28.4% in test [14]; 49.7% in test [15]; 17.3% in [16]; 1.03% (active) in test [17]; -15.6% (active) in test [18]. For the same compound, the growth in test [19] is 67.8%; in [20], 0.275% (active).

In the case of `Cc1ccc(S(=O)(=O)Nc2cc(Sc3ccccc3)c(O)c3ccccc23)cc1`, the growth is 58% in test [1]; 96% in test [2]; 102% in test [3]; 112% in test [4]; 105% in test [5]; 18.2% in test [6]. Moreover, the growth in [7] is 81%; in test [8], 90.3%; in [9], 104%; in [10], 108%; in [11] it was 84.3%; in [12], 41.1%. Besides, the growth in test [13] is 77.7%; in test [14] it was -1.57% (active); in [15], 105%; in test [16], 65.8%; in test [17] it was 96.8%; in test [18] it was 92.9%. The figures for the growth in test [19] and in test [20] were 62.8% and 107%, respectively.
